HT1080NT lethal: qHTS for induction of synthetic lethality in tumor cells producing 2HG: qHTS for the HT-1080-NT fibrosarcoma cell line; Potency, µM (highest dose often 46.1 µM), for the others: at the top dose activity, negative = less viability, hits mostly cytotoxic; hit rate 1.6% among 360,000; HT-1080-NT fibrosarcoma viability, CellTiter-Glo ATP luminescence, 48 h;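 also: NT is the 2HG producing partner of a matched IDH1 knockdown line; potency is read from the fitted curve at half-maximal effect; 0% = DMSO-treated cells and -100% = media-only wells without cells; nearly all actives have a fitted effect of over 55% in size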
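Read-out is CellTiter-Glo luminescence after 10 minutes at room temperature, following 48 hours' compound treatment of HT-1080-NT cells (750 cells/well, RPMI, 5% FBS, 37 degrees C).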
TDP1 cell noCPT: qHTS for Inhibitors of human tyrosyl-DNA phosphodiesterase 1 (TDP1): qHTS in cells in absence of CPT; Potency, µM (series often up to 46.2 µM), for the others: at the highest dose activity change, negative = growth inhibition, usual class: inhibitors; DT40 Tdp1-/- hTDP1 cells, no CPT, ATP luminescence, 48 h; hit rate 15% among 420,000; also: potency is read from the fitted curve at half-maximal effect; nearly all actives have a fitted effect of over 55% in size
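Readout: luminescence from CellTiter-Glo after 30 min in the dark at RT. Cells: DT40 Tdp1-/- with stable hTDP1, 400/well. Exposure: compounds alone, ≥48 hr, 37 °C.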
HT1080 IDH1KD tx: qHTS for induction of synthetic lethality in tumor cells producing 2HG: qHTS for the HT-1080-IDH1KD cell line; HT-1080 IDH1 knockdown viability, ATP luminescence, 48 h; Potency, µM (highest dose often 46.1 µM), for the others: top-dose activity, negative = toxicity, most hits filed as cytotoxic; hit rate 2% among 360,000; AID 686971, 2013;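 also: potency is read from the fitted curve at half-maximal effect; 0% = DMSO wells and -100% = cell-free medium wells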
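CellTiter-Glo luminescence after 48 h compound exposure at 37 degrees C of IDH1-knockdown HT-1080 cells in 5% FBS RPMI. %Activity scaled between DMSO wells and cell-free media wells, with curves fitted and assigned curve classes.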
IL1B secr inh: qHTS for Inhibitors of Inflammasome Signaling: IL-1-beta AlphaLISA Primary Screen; activity change, % at 57.5 µM; hit rate 4.7% among 360,000; THP-1 LPS/ATP IL-1B secretion, AlphaLISA, 16 h; hits give low values; AID 743279, 2014; in the data active = activity change below about -50%; inconclusive = mostly about -30% to -49%
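Secreted IL-1B measured by AlphaLISA bead assay after 16 h compound exposure of THP-1 cells; compounds (final up to 57.5 uM) added 1 h before LPS (250 ng/mL) and ATP (1.25 mM) stimulation; lower signal means less secretion.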
TDP1 cell CPT: qHTS for Inhibitors of human tyrosyl-DNA phosphodiesterase 1 (TDP1): qHTS in cells in presence of CPT; Potency, µM (top dose mostly 46.2 µM), without a hit: top-dose activity change, negative = growth inhibition, most hits filed as inhibitors; hit rate 12% among 420,000; chicken DT40 Tdp1-/-;hTDP1 cells + 20 nM CPT, ATP luminescence, 48 h; also: potency is read from the fitted curve at half-maximal effect; nearly all actives have a fitted effect of over 55% in size
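Chicken DT40 Tdp1-/- cells stably complemented with human TDP1 were seeded at 400 cells/well in medium containing 20 nM camptothecin, exposed to pin-transferred compounds, and grown at 37 °C for at least 48 hr. Viability was read as ATP luminescence.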
Starred values were filed as active, the others as inactive; ? = inconclusive; nt = no result shown. Rows were chosen to be rich in hits. Some 19% of all compounds tested hit in one or more screens of this group. Unless noted, calls follow the shape of the dose curve; as a rule, active = well fitted curve in the direction sought with a large enough effect; inconclusive = small, poorly fitted or top-dose-only effect, or another doubt; inactive = no such curve, though single readings can be large; an effect the other way counts as inactive or inconclusive. Unless noted, % is scaled to controls: 0 for no effect and ±100 for the full control effect.

SMILES	HT1080NT lethal	TDP1 cell noCPT	HT1080 IDH1KD tx	IL1B secr inh	TDP1 cell CPT
Cc1ccc(NC(=O)[C@@H]2CCCN2C(=O)[C@@H]2Cc3ccccc3CN2)c(C)c1	2%	1%	14%	-15	3%
CC(OC(=O)c1ccc(Cl)c(S(=O)(=O)Nc2ccc(F)cc2)c1)C(=O)NC(N)=O (centres undefined)	20%	12%	-3%	-25	0%
CC(C)NC(=O)C1(C)CCN1Cc1ccc(C(F)(F)F)cc1 (centres undefined)	19%	?	1%	2	?
COc1ccc(-c2sc3cc(OC)c(OC)cc3c2C#CC(C)(C)O)cc1	?	?	-13%	-4	?
CC1(C)NC(=O)N(CC(=O)OCC(=O)N2CCN(S(=O)(=O)c3ccccc3)CC2)C1=O	7%	-3%	8%	10	-11%
O=C(COC(=O)/C=C/c1ccccc1)Nc1cc(C(F)(F)F)ccc1N1CCOCC1	-19%	11%	-12%	17	-1%
CN(C)S(=O)(=O)c1ccc(NC(=O)/C=C/c2ccccc2Cl)cc1	-12%	23µM*	-27%	-27	?
Cn1cc(CCNCc2cn[nH]c2-c2ccc(-c3ccccc3)cc2)cn1	?	?	?	-22	?
COc1ccc(C(=O)Nc2ccc(N3CCN(C)CC3)cc2)cc1OC	-3%	-29%	4%	-81*	5%
Cc1ccc(NS(=O)(=O)c2ccc(-c3cc(C)no3)cc2)c(Br)c1	nt	8.2µM*	nt	nt	12µM*
CC1CCCCC1NC(=O)/C(C#N)=C/c1ccccc1F (centres undefined)	?	-100%	18µM*	-101*	-104%
Cc1cccc(NC(=O)CSc2nc3ccc(NC(=O)COc4ccccc4F)cc3s2)c1	nt	6.5µM*	nt	nt	16µM*
CSc1nc(N)nc2c1ncn2CC(=O)NCC(c1ccccc1)c1ccccc1	-2%	21µM*	-4%	25	15µM*
CCCCC(=O)Nc1c(C(=O)N2CCN(c3ccccc3)CC2)oc2ccccc12	nt	9.2µM*	nt	nt	15µM*
COc1cc2[nH]c(C(=O)N3CCc4ccccc43)cc2c(OC)c1OC	-11%	?	-5%	-11	?
O=C(CCNC(=O)c1ccc(Br)cc1)NCc1ccncc1	11%	-7%	10%	11	4%
CCOC(=O)c1c(NC(=O)c2cc(-c3ccccc3)on2)sc2c1CCCC2	nt	3%	nt	nt	-14%
O=C(CCNC(=O)c1ccccc1Cl)Nc1cc(S(=O)(=O)N2CCOCC2)ccc1N1CCCC1	24%	-11%	12%	-13	-9%
CC(C)Cn1cnc2c(Sc3c([N+](=O)[O-])ncn3C)nc(N)nc21	-8%	?	-12%	-101*	?
O=C(NCc1ccncc1)c1cccc(S(=O)(=O)N2CCc3ccccc32)c1	?	?	-17%	-12	21µM*
c1ccc2c(OCCCN3CCCCCC3)cccc2c1	?	23µM*	-4%	?	29µM*
O=C(NCCc1ccccc1)c1ccc2nc(-c3ccco3)c(-c3ccco3)nc2c1	4%	18µM*	-1%	?	21µM*
CCOC(=O)C1CCN(C(c2ccccc2)c2c(O)cc(C)n(Cc3ccco3)c2=O)CC1 (centres undefined)	nt	-5%	nt	nt	-2%
COc1cccc(-n2c(=O)c3c(C)c(C(=O)N(C)C)sc3n(Cc3ccc(F)cc3Cl)c2=O)c1	nt	18µM*	nt	nt	?
Cc1ccc(Oc2ccc(NC(=O)Cn3ccsc3=N)cc2)cc1	-26%	?	?	-100*	?
SMILES	HT1080NT lethal	TDP1 cell noCPT	HT1080 IDH1KD tx	IL1B secr inh	TDP1 cell CPT
Cc1ccc(NC(=O)Cn2c(=O)n(-c3ccc(C)cc3)c(=O)c3ccc(C(=O)NCc4ccccc4Cl)cc32)cc1	nt	13µM*	nt	nt	7.3µM*
CCn1c2ccccc2c2cc(CNCc3ccc(OC)cc3OC)ccc21	-16%	10µM*	?	-88*	?
Cc1cc(NC(=O)c2cccc(S(=O)(=O)N(C)C)c2)n(-c2ccccn2)n1	0%	23µM*	-10%	-9	15µM*
O=C(/C=C/c1ccncc1)c1cc(Cl)ccc1O	-9%	?	-2%	-67*	-19%
O=Cc1ccc(C(=O)OCC(=O)Nc2ccc(F)cc2F)cc1	0%	22%	4%	2	17%
CC(=O)N1CCN(C(=O)c2cc(S(=O)(=O)NCc3ccccc3)ccc2C)CC1	13%	-3%	15%	3	-9%
Cc1ccc(C(c2c(NC(=O)c3ccco3)sc(C)c2C)N2CCOCC2)cc1 (centres undefined)	11%	?	1%	-3	?
O=C(CSc1nc2ccccc2o1)Nc1ccc(N2CCOCC2)c(Cl)c1	8%	?	15%	12	-28%
O=C(Nc1ccccc1N1CCOCC1)c1cc(-c2ccco2)nc2ccccc12	?	21µM*	-23%	-17	21µM*
Cn1cnc(S(=O)(=O)N2CCC(C(=O)N3CCN(c4ccccc4F)CC3)CC2)c1	nt	-2%	nt	nt	1%
Cc1noc(C)c1-c1ccc2ncnc(Nc3ccccc3)c2c1	nt	?	nt	nt	-28%
O=C(NC1CCCC1)c1cc2nc(-c3ccco3)cc(C(F)(F)F)n2n1	4%	?	0%	-4	?
COC(=O)c1ccc(Cn2c(=O)cc(C(F)(F)F)c3c(C)nn(C)c32)cc1	nt	15µM*	nt	nt	?
CCc1ccc2nc(N(CCN(CC)CC)C(=O)c3ccco3)sc2c1	nt	?	nt	nt	21µM*
C/C(=N\NC(=O)C(=O)Nc1ccc(C)cc1)c1ccncc1	2%	9.2µM*	10%	18	?
CC1(C)Cc2noc(N)c2C(C)(C)N1O	1%	-25%	13%	3	0%

Source: PubChem (National Center for Advancing Translational Sciences (NCATS))
